Measured values: PubChem BioAssay (Tox21)
Inconclusive results are not listed. A number with no mark means an inactive call. Activity calls are given as the source filed them. Calls follow the shape of the dose curve; as a rule, active = well fitted curve in the direction sought with a large enough effect in the repeat runs; inconclusive = weak or mixed curves; inactive = no such curve, though single readings can be large; an effect the other way counts as inactive or inconclusive.

Tests used:
[1] = qHTS assay to identify small molecule agonists of the retinoic acid receptor (RAR) signaling pathway (AID 1159553)
Method in brief: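 6 hr compound exposure (DMSO vehicle) of overnight-plated C3RL4 RARE-luc cells at 37 C; luminescence quantified after 30 min RT with luciferase reagent.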

[2] = qHTS assay to identify small molecule antagonists of the estrogen related receptor (ERR) signaling pathway from Tox21 library - cell viability counter screen (AID 1224834); also: nearly all actives have a fitted effect of over 30% in size; also: potency is read from the fitted curve at half-maximal effect
Method in brief: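 Seeded ERR cells were rested 6 h at 37 C/5% CO2 before compounds, positive and negative controls or DMSO were added. Incubation continued for 17.5 h, and viability was then quantified by CellTiter-Fluor fluorescence.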

[3] = qHTS assay to identify small molecule antagonists of the retinoic acid receptor (RAR) signaling pathway (AID 1159552; also: nearly all actives have a fitted effect of over 50% in size)
Method in brief: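 Cells of the C3RL4 line were seeded, incubated overnight, then dosed with compounds in DMSO followed immediately by retinol (1 uM final). Six hours later luciferase detection reagent went in; signal was measured after 30 min at RT.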
% is scaled to controls: 0 for no effect and ±100 for the full control effect.

SMILES	Potency [1]	Potency [2]	activity, negative = inhibition [3]	viability change, negative = cytotoxic [2]
CC(C)Nc1ccc(NC(C)C)c2c1C(=O)c1ccccc1C2=O	inactive	20.1 µM (active)		
CN(C)c1ccc(/C=C/c2ccc([N+](=O)[O-])cc2)cc1			84.6% [at 8.39 µM]	1.01% [at 8.39 µM]
